In PubChem BioAssay (NCATS):
Records with an inconclusive call do not appear. Values without a mark were called inactive. Active and inactive are the calls of the source. Unless noted, the call rests on the fitted dose curve; in most records, active means well fitted curve in the direction sought with a large enough effect; inconclusive means small, poorly fitted or top-dose-only effect, or another doubt; inactive means no such curve, though single readings can be large; an effect the other way counts as inactive or inconclusive.

Molecular target: Calcium and integrin-binding protein 1 (Homo sapiens) (UniProt Q99828)
Assay: Primary qHTS for Identification of Calcium Integrin Binding Protein 1 (CIB1) Competitor (AID 1508620);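 further: GST tagged CIB1 binding a fluorescein labelled alphaIIb integrin peptide tracer; top concentration of the series differs between compounds; on the % scale 0 is the no-effect control and ±100 the full control effect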
Conditions: CIB1-GST / FITC-alphaIIb peptide fluorescence polarization; series mostly up to 114 µM; activity change, negative = inhibition: at the top concentration
In short: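 Fluorescence polarization competition: CIB1-GST (1 uM final) preincubated with compound 15 min at room temperature, then FITC-labeled alphaIIb peptide (100 nM final) added for another 15 min. Polarization read at Ex 480/Em 540.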

Calcium and integrin-binding protein 1 (Homo sapiens), sequence (Q99828 whole entry, looked up): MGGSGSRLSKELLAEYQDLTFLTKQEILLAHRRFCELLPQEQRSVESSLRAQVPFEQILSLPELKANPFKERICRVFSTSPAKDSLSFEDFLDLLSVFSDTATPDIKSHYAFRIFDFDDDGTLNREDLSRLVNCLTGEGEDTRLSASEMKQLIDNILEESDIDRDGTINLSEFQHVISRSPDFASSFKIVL

Compound	activity change, negative = inhibition	outcome
Oc1cn2c(n1)Nc1ccc(Cl)c(Cl)c1C2	2.41% [at 57.7 µM]	–
CO/N=C(\C(=O)N[C@@H]1C(=O)N2C(C(=O)O)=C(CSc3nc(=O)c(O)nn3C)CS[C@H]12)c1csc(N)n1	-27.2%	–
Cc1ncc(COP(=O)(O)O)c(C=O)c1O	0.272%	–
CC(=O)O[C@@]12CO[C@@H]1C[C@H](O)[C@@]1(C)C(=O)[C@H](O)C3=C(C)[C@@H](OC(=O)[C@H](O)[C@@H](NC(=O)OC(C)(C)C)c4ccccc4)C[C@@](O)([C@@H](OC(=O)c4ccccc4)[C@H]21)C3(C)C	0.633%	–
CCOc1ccc2ccccc2c1C(=O)N[C@@H]1C(=O)N2[C@@H]1SC(C)(C)[C@@H]2C(=O)O	–	inactive
CC(=O)Oc1ccc(C2(c3ccc(OC(C)=O)cc3)C(=O)Nc3ccccc32)cc1	3.93%	–
CC(=O)Nc1ccc(/C=N/NC(N)=S)cc1	-3.92%	–
O=C1NS(=O)(=O)c2ccccc21	-0.245%	–
Cc1c(Cl)cccc1Nc1ccccc1C(=O)O	-7.6%	–
CC(O)CN(CCN(CC(C)O)CC(C)O)CC(C)O (stereo not given)	-1.27%	–
CC[N+](CC)(CC)CCOc1ccc(/C=C/c2ccccc2)cc1	7.07%	–
CC/C=C(\C(=O)N[C@@H]1C(=O)N2C(C(=O)OCOC(=O)C(C)(C)C)=C(COC(N)=O)CS[C@H]12)c1csc(N)n1	–	inactive
O=C(O)[C@H](O)c1ccccc1	1.91%	–
O=c1cc[nH]c(=S)[nH]1	-0.488%	–
COc1ccc2cc1Oc1ccc(cc1)C[C@H]1c3c(cc4c(c3Oc3cc5c(cc3OC)CCN(C)[C@@H]5C2)OCO4)CCN1C	–	inactive
[Cl][In]([Cl])[Cl]	46.8% [at 228 µM]	–
CSc1ccc2c(c1)C(N1CCN(C)CC1)Cc1ccccc1S2 (stereo not given)	3.67%	–
COc1ccc2c(c1)C(=O)N(CCc1ccc(S(=O)(=O)NC(=O)NC3CCCCC3)cc1)C(=O)C2(C)C	-3.08%	–
COCCOC(=O)C1=C(C)NC(C)=C(C(=O)OC/C=C/c2ccccc2)C1c1cccc([N+](=O)[O-])c1 (stereo not given)	-0.46%	–
CCCc1c(OCCCCc2nn[nH]n2)ccc(C(C)=O)c1O	-7.96%	–
Cc1c(O)cccc1C(=O)N[C@@H](CSc1ccccc1)[C@H](O)CN1C[C@H]2CCCC[C@H]2C[C@H]1C(=O)NC(C)(C)C	-0.3%	–
CN1CCN(C2Cc3ccccc3Sc3ccc(Cl)cc32)CC1 (stereo not given)	-8.5%	–
CS(=O)(=O)c1ccc([C@@H](O)[C@@H](CF)NC(=O)C(Cl)Cl)cc1	–	inactive
Cc1cc(N)c2ccccc2[n+]1CCCCCCCCCC[n+]1c(C)cc(N)c2ccccc21	0.401%	–
CCCCN(CCCC)CCCOC(=O)c1ccc(N)cc1	11.4%	–
CC(=O)Oc1c(C)c(C)c2c(c1C)CC[C@@](C)(CCC[C@H](C)CCC[C@H](C)CCCC(C)C)O2	0.445%	–
CSc1ccc2c(c1)N(CCC1CCCCN1C)c1ccccc1S2 (stereo not given)	0.0331%	–

Tested on: not listed separately
Assay: Confirmatory qHTS for small molecule stabilizers of the endoplasmic reticulum resident proteome: Secreted ER Calcium Modulated Protein (SERCaMP) assay (AID 1508628); further: potency means the concentration at half of the fitted maximal effect; nearly all actives have a fitted effect of over 40% in size
Conditions: SERCaMP secreted luciferase ER calcium/proteostasis reporter; series mostly up to 76.3 µM; activity change, negative = decrease: at the top concentration
In short: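 SH-SY5Y cells stably expressing GLuc-SERCaMP, treated 16 h with compound (primary 1.53, 7.67, 38.3 uM; confirmation 11 concentrations, up to 76.6 uM), then 100 nM thapsigargin for 4 h. Secreted Gaussia luciferase in medium read by coelenterazine luminescence.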

Compound	Potency
Cc1c(O)cccc1C(=O)N[C@@H](CSc1ccccc1)[C@H](O)CN1C[C@H]2CCCC[C@H]2C[C@H]1C(=O)NC(C)(C)C	11.2 µM (active)
CN1CCN(C2Cc3ccccc3Sc3ccc(Cl)cc32)CC1 (stereo not given)	17.8 µM (active)
CC(C)(C)[C@]1(O)CCN2C[C@H]3c4ccccc4CCc4cccc(c43)[C@@H]2C1	12.6 µM (active)

Tested on: not listed separately
Assay: Primary qHTS for small molecule stabilizers of the endoplasmic reticulum resident proteome: Secreted ER Calcium Modulated Protein (SERCaMP) assay (AID 1508630); further: on the % scale 0 is the no-effect control and ±100 the full control effect
Conditions: SH-SY5Y GLuc-SERCaMP (Gaussia luciferase released on ER calcium loss) secretion, thapsigargin, luminescence; series mostly up to 38.4 µM; activity change, negative = inhibition: at the top concentration
In short: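 GLuc-SERCaMP-expressing SH-SY5Y cells, pretreated 16 h with compound, are challenged with thapsigargin to empty ER calcium stores; after 4 h, coelenterazine is added directly to the medium and luminescence is imaged.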

Compound	activity change, negative = inhibition [%]	Potency
O=C1NS(=O)(=O)c2ccccc21	-25.2	–
CC[N+](CC)(CC)CCOc1ccc(/C=C/c2ccccc2)cc1	–	inactive
CC(C)(C)c1onc(OCP(=O)(O)O)c1CC(N)C(=O)O (stereo not given)	–	inactive
O=c1cc[nH]c(=S)[nH]1	-1.09	–
COc1ccc2cc1Oc1ccc(cc1)C[C@H]1c3c(cc4c(c3Oc3cc5c(cc3OC)CCN(C)[C@@H]5C2)OCO4)CCN1C	59.4	–
COc1ccc2c(c1)C(=O)N(CCc1ccc(S(=O)(=O)NC(=O)NC3CCCCC3)cc1)C(=O)C2(C)C	44.1	–
COCCOC(=O)C1=C(C)NC(C)=C(C(=O)OC/C=C/c2ccccc2)C1c1cccc([N+](=O)[O-])c1 (stereo not given)	–	inactive
CCCc1c(OCCCCc2nn[nH]n2)ccc(C(C)=O)c1O	–	inactive
c1ccc(CN(CC2=NCCN2)c2ccccc2)cc1	–	inactive
Cc1cc(N)c2ccccc2[n+]1CCCCCCCCCC[n+]1c(C)cc(N)c2ccccc21	–	inactive

Tested on: not listed separately
Assay: A High-Content qHTS Against Drug Library for the Identification of Small Molecules that Inhibit DYT1 Early Onset Primary Dystonia-Associated Cell Pathology (AID 1645839; calls by dose curve; further: potency means the concentration at half of the fitted maximal effect)
Conditions: HEK293 Flp-In EGFP-delE TorsinA, punctate imaging, 48 h; series mostly up to 46.1 µM; % pathology change, negative = correction: at the top concentration
In short: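 Readout: %pathology, the punctate EGFP-TorsinA distribution from imaging, as the primary channel and cell count as the toxicity counterscreen. HEK293 Flp-In cells expressing delE TorsinA were induced with tetracycline and treated with compound for 48 h.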

Compound	% pathology change, negative = correction	Potency
Oc1cn2c(n1)Nc1ccc(Cl)c(Cl)c1C2	1.92% [at 19.1 µM]	–
CO/N=C(\C(=O)N[C@@H]1C(=O)N2C(C(=O)O)=C(CSc3nc(=O)c(O)nn3C)CS[C@H]12)c1csc(N)n1	4.88%	–
Cc1ncc(COP(=O)(O)O)c(C=O)c1O	0.72%	–
CC(=O)O[C@@]12CO[C@@H]1C[C@H](O)[C@@]1(C)C(=O)[C@H](O)C3=C(C)[C@@H](OC(=O)[C@H](O)[C@@H](NC(=O)OC(C)(C)C)c4ccccc4)C[C@@](O)([C@@H](OC(=O)c4ccccc4)[C@H]21)C3(C)C	-17.6%	–
CCOc1ccc2ccccc2c1C(=O)N[C@@H]1C(=O)N2[C@@H]1SC(C)(C)[C@@H]2C(=O)O	2.68%	–
CC(=O)Oc1ccc(C2(c3ccc(OC(C)=O)cc3)C(=O)Nc3ccccc32)cc1	-19.9%	–
CC(=O)Nc1ccc(/C=N/NC(N)=S)cc1	2.33%	–
O=C1NS(=O)(=O)c2ccccc21	-14.7%	–
CC(O)CN(CCN(CC(C)O)CC(C)O)CC(C)O (stereo not given)	2.98%	–
CC[N+](CC)(CC)CCOc1ccc(/C=C/c2ccccc2)cc1	-23.5%	–
CC/C=C(\C(=O)N[C@@H]1C(=O)N2C(C(=O)OCOC(=O)C(C)(C)C)=C(COC(N)=O)CS[C@H]12)c1csc(N)n1	8.52%	–
O=C(O)[C@H](O)c1ccccc1	7.64%	–
O=c1cc[nH]c(=S)[nH]1	14%	–
[Cl][In]([Cl])[Cl]	-24.3% [at 91.7 µM]	–
COCCOC(=O)C1=C(C)NC(C)=C(C(=O)OC/C=C/c2ccccc2)C1c1cccc([N+](=O)[O-])c1 (stereo not given)	–	11.2 µM (active)
CN1[C@@H]2CC(OC(=O)[C@H](CO)c3ccccc3)C[C@H]1[C@@H]1O[C@@H]12 (stereo not given in full)	0.259%	–
CS(=O)(=O)c1ccc([C@@H](O)[C@@H](CF)NC(=O)C(Cl)Cl)cc1	-18.2%	–
c1ccc(CN(CC2=NCCN2)c2ccccc2)cc1	-30%	–
CCCCN(CCCC)CCCOC(=O)c1ccc(N)cc1	-0.992%	–
CC(=O)Oc1c(C)c(C)c2c(c1C)CC[C@@](C)(CCC[C@H](C)CCC[C@H](C)CCCC(C)C)O2	-1.25%	–
